Test [1] concerns the target PEG-3 (UniProt Q6IN02). Nature of the test: Peg3 promoter luciferase inhibitors, potency, dose response, cell-based, HeLa, CREF/GAPDH counter-screen panel (AID 624167). The note with it: CREF/GAPDH counter-screens; HeLa PEG-Prom luciferase reporter, overnight, run 1, dose range 1, at 100 µM (top of the series) unless noted.
The target in test [2] is PEG-3 (UniProt Q6IN02). The test is described as above. The conditions noted are these: CREF/GAPDH counter-screens; HeLa PEG-Prom luciferase reporter, overnight, run 2, dose range 1, at 100 µM (top of the series) unless noted. For orientation: The purpose of a counterscreen is to sort out artefacts and off-target activity.
Sequence of PEG-3 (Q6IN02 whole entry, looked up): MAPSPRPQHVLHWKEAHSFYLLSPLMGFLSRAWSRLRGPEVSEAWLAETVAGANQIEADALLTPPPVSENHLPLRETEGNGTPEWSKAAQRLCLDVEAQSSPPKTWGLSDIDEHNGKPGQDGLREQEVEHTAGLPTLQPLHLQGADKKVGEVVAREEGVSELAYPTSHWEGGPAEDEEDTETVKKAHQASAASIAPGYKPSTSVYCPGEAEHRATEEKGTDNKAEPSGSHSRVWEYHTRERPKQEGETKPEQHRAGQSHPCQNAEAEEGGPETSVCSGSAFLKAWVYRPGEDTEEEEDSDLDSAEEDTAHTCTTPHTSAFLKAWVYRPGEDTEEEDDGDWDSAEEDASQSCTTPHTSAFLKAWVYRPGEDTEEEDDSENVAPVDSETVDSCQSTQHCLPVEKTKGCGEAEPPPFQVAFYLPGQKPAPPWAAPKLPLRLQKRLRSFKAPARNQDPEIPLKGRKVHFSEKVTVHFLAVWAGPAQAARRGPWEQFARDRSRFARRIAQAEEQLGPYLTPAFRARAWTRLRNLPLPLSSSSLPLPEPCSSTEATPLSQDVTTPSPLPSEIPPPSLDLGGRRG

`CN(C)CCNc1ncnc2c1sc1nc(N3CCOCC3)c3c(c12)CC(C)(C)SC3`: the inhibition amounted to 98% in the test with PEG-3 [1] and 101% with PEG-3 [2].

With `Cc1cc(C)c2c(N)c3ccccc3nc2n1`, the inhibition with PEG-3 [1] amounted to 102%; in the test with PEG-3 [2] it was 101%.

Take `CC(C)(C)c1ccc(/C=N/Nc2ccc(C(=O)O)cc2)cc1`: the inhibition with PEG-3 [1] is 89%; with PEG-3 [2], 98.5%.

What is called inhibition is the change of the read-out against control, counted positive when it falls.

For the origin of these results see PubChem BioAssay.
